Nine compounds from PubChem BioAssay (NCI) can be followed below.

The structures appear in SMILES notation. This is part of a sample that, as a whole, favours compounds with a hit. Of some 83,000 tested, about 20% had one in any assay.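 Activity criterion: percent growth below 10, measured after cells in 96-well plates were exposed to a single compound concentration for 48 hours.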 Unmarked numbers belong to inactive results. Active and inactive are the calls of the source.

Common to all, as to test: NCI-60 one-dose screen, 48 h (100 = growth as untreated, 0 = no growth, -100 = all killed)
What all share (settings): 10 µM unless noted

Assay [1] concerns SK-MEL-2 melanoma.
Assay [2] deals with EKVX NSCLC.
The test system of assay [3] is SN12C renal.
The test system of assay [4] is UO-31 renal.
Assay [5] concerns TK-10 renal.
The subject of assay [6] is ACHN renal.
Assay [7] deals with CAKI-1 renal.
Assay [8] deals with A498 renal.
For assay [9], the system named is MOLT-4 leukemia.
The test system of assay [10] is SR leukemia.
Assay [11] relates to OVCAR-8 ovarian.
The subject of assay [12] is OVCAR-5 ovarian.
Assay [13] relates to SK-OV-3 ovarian.
Assay [14] concerns IGROV1 ovarian.
For assay [15], the system named is OVCAR-3 ovarian.
The test system of assay [16] is HS 578T breast.
The test system of assay [17] is NCI/ADR-RES ovarian.
Assay [18] concerns CCRF-CEM leukemia.
The test system of assay [19] is RPMI-8226 leukemia.
Assay [20] deals with OVCAR-4 ovarian.

For `Nc1cc(C(=O)O)cc(C(=O)O)c1`, the growth in assay [1] is 89.6%; in assay [2] it was 105%; in assay [3] it was 96.3%; in [4], 84.8%; in assay [5] it was 101%; in [6] it was 109%. The growth in [7] is 104%; in [8], 98%; in assay [9], 90.1%; in assay [10] it was 75.3%; in assay [11] it was 99.3%; in [12], 105%. In addition, the growth in assay [13] was 97%; in assay [14], 102%; in [15], 123%; in assay [16], 113%; in assay [17] it was 112%.
Consider `CNC(=O)c1c(NC(=O)c2ccc(C(C)C)cc2)sc2c1CCC(=O)C2`, for which the growth in assay [1] was -6.19% (active); in assay [2] it was -4.35% (active); in assay [3], -10.8% (active); in [4], -99.6% (active); in assay [5], 28.7%; in assay [6], -90.2% (active). Moreover, the growth in [7] is -9.28% (active); in assay [8] it was -19.7% (active); in [18], 1.96% (active); in assay [10] it was 2.8% (active); in [19], -26.2% (active); in assay [11] it was 11%. For the same compound, the growth in assay [20] was -74.3% (active); in assay [13], -3.87% (active); in assay [14], -52.7% (active); in assay [15] it was -10.8% (active); in assay [16], 19.1%; in [17], -7.01% (active).
Regarding `CC(C)(C)[Si](C)(C)OC1[C@@H](O[Si](C)(C)C(C)(C)C)[C@@H](CNC(=O)NC(=O)NC(=O)CCl)O[C@H]1n1cnc2c(NC(=O)Nc3ccccc3)ncnc21` (some centres not stated), the growth in [1] was 84.9%; in assay [2], 86.3%; in assay [3] it was 54.6%; in [4] it was -94.9% (active); in assay [5] it was 97.2%; in [6], -12.9% (active). Moreover, the growth in [7] was 76.2%; in assay [8] it was 88.7%; in assay [18], -30.4% (active); in [10] it was -10.7% (active); in assay [19], 46.8%; in assay [11], 25.1%. The growth was 74.1% in [12]; 97.3% in assay [13]; -51.8% (active) in assay [14]; -6.77% (active) in assay [15]; 74.3% in assay [16].
Take `CCN(CC)c1ccc(/C=N/NC(=O)c2ccc(S(C)(=O)=O)cc2)c(O)c1`: the growth in assay [1] is 19.5%; in [2], 15.5%; in [3] it was 31.2%; in assay [4], -1.73% (active); in assay [5] it was 30.5%; in assay [6], 17.1%. Also, the growth is 20.4% in assay [7]; 45.3% in [8]; 6.94% (active) in assay [18]; 9.02% (active) in assay [10]; 21% in assay [19]; 16.8% in assay [11]. The growth was 32.5% in [12]; 34.7% in [20]; 39% in assay [13]; 21.2% in assay [14]; 33.4% in assay [15]; 68% in assay [16]. In addition, the growth in assay [17] is 17.8%.
As for `O=C1CCCN1C1CCN2CCCc3cccc1c32` (configuration not stated), the growth in assay [1] was 102%; in assay [2], 102%; in assay [3] it was 104%; in [4] it was 81.3%; in assay [5] it was 103%; in [6], 106%. The growth in assay [7] was 105%; in assay [8], 99.2%; in [10], 83.5%; in assay [11] it was 103%; in [12], 99.9%; in [20], 105%. In addition, the growth in assay [13] was 110%; in assay [14], 98.5%; in [15] it was 121%; in [16], 112%; in [17] it was 108%.
As to `C=CCN(CC#N)CC=C`, the growth is 117% in assay [1]; 100% in assay [2]; 102% in [3]; 92.4% in assay [4]; 103% in [5]; 109% in [6]. For the same compound, the growth is 107% in assay [7]; 112% in assay [8]; 102% in assay [9]; 93.2% in assay [10]; 100% in assay [11]; 102% in [12]. The growth in assay [13] is 116%; in [14], 120%; in assay [15], 119%; in [16], 121%; in assay [17] it was 115%.
As for `CS(=O)(=O)c1ccc(C(=O)Nc2ccc(Cl)c(-c3ccccn3)c2)c(Cl)c1`, the growth in assay [1] was -6.37% (active); in assay [2], 23.5%; in assay [3], 28.2%; in assay [4] it was 24.6%; in [5], 11.9%; in assay [6], 27.9%. Moreover, the growth in assay [7] is -17.6% (active); in assay [8], 6.2% (active); in assay [9] it was 11.5%; in assay [10] it was 9.7% (active); in [11], 23.3%; in [12], 33.6%. Also, the growth in [20] was 26.8%; in assay [13], 19.2%; in assay [15] it was -11.1% (active); in [16], 51.1%; in assay [17], 11.1%.
As to `CCOC(=O)c1cc(C(=O)OCC)c(C)nc1C`, the growth in [1] was 124%; in [2], 102%; in assay [3], 105%; in [4], 96.5%; in [5], 113%; in assay [6] it was 112%. Besides, the growth in assay [7] was 103%; in [8] it was 110%; in [9], 90.8%; in assay [10], 87.9%; in assay [11] it was 104%; in assay [13], 114%. For the same compound, the growth was 111% in [14], 114% in [15], 126% in assay [16] and 110% in assay [17].
For the compound `CC(C)C/C=C/C=C/C(=O)N[C@@H](CC(N)=O)C(=O)N[C@@H]1C(=O)N[C@H](c2ccc(O)cc2)C(=O)N[C@H](CCCN)C(=O)N[C@H]([C@@H](C)O)C(=O)N[C@H](c2ccc(O)cc2)C(=O)N[C@H](c2ccc(O)cc2)C(=O)N[C@H]([C@H](C)O)C(=O)N[C@H](Cc2ccccc2)C(=O)N[C@H](CCCN)C(=O)N[C@H](c2ccc(O[C@H]3O[C@@H](CO)[C@@H](O)[C@@H](O)[C@H]3O[C@@H]3O[C@H](CO)[C@H](O)[C@H](O)[C@@H]3O)cc2)C(=O)N[C@H]([C@H](C)O)C(=O)N[C@H](c2ccc(O)cc2)C(=O)NCC(=O)N[C@H](CC(C)C)C(=O)N[C@H](C)C(=O)N[C@H](c2ccc(O)c(Cl)c2)C(=O)O[C@@H]1C(N)=O`, the growth in assay [1] is 88.2%; in [2], 92.7%; in assay [3], 94.5%; in [4], 118%; in [5], 74.5%; in assay [6], 111%. Besides, the growth in assay [7] was 97.1%; in assay [8], 199%; in assay [9], 38.8%; in assay [10] it was 33.1%; in assay [19] it was 109%; in [11], 63.9%. Also, the growth in assay [12] was 36.2%; in assay [20], 117%; in assay [13] it was 87.4%; in assay [14], 96.6%; in assay [15], 117%; in [16], 67.3%. In assay [17], the growth is 96.9%.
